# Assay results reported in PubChem BioAssay.
# Target: Alpha-bungarotoxin (Bungarus multicinctus) (UniProt P60615)
# Test: alpha-bungarotoxin binders on microarray, profiling panel, artefact control for SMM control protein annotation, biochemical, small-molecule microarray, Alexa647 label, 635/667 nm fluorescence (AID 1117)
# Conditions: alpha-BTX-A647 binding fluorescence, higher = more signal
# Chain of Alpha-bungarotoxin (Bungarus multicinctus) (P60615 whole entry, looked up): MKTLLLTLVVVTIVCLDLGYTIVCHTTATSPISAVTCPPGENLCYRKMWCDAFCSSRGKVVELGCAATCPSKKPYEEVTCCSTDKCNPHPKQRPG
row,Structure (SMILES),composite z-score
1,[N-]=[N+]=Nc1ccccc1C[C@]1(C(=O)NCC(O)CO)COC(c2ccc(OCCCO)cc2)=N1 (stereo not given in full),-0.633
2,CN(C)CCCCCCNC(=O)[C@@H]1C[C@@H]2C(=O)N3CCC[C@H]3C(=O)N2[C@@H]1c1cccc(OCCO)c1,1.79
3,CCOC(=O)C[C@H]1[C@H](OC(=O)c2cc3ccccc3oc2=O)[C@@H](NC(=O)c2ccccc2)c2cc(OCCCO)ccc2N1C(=O)c1ccccc1,0.139
4,O=C1C2C=CC(C(O)c3cccc(O)c3)N(Nc3ccc([N+](=O)[O-])cc3)C2C(=O)N1c1ccccc1 (stereo not given),1.13
5,C=CC[C@@]1(C(=O)NCCCOC)N=C(c2ccc(OCCCO)cc2)O[C@@H]1c1ccccc1,-0.146
6,CCCCC(=C=CC[C@H](O)c1ccc(OCCO)cc1)CCO,-0.322
7,C=C(C(=O)CC[C@H](OC(=O)c1ccccc1-c1ccccc1C(=O)O)c1cccc(OCCO)c1)C(C)C,0.436
8,COC(=O)[C@]1(CCS(=O)(=O)c2ccccc2)N=C(c2ccc(OCCCO)cc2)O[C@@H]1c1ccccc1N=[N+]=[N-],2.06
9,C=C(/C(=C/C[C@H](OC(=O)c1ccncc1)c1ccc(CO)o1)c1cnc2ccccc2c1)C(C)C,0.999
10,CC[C@@H]1C=C(C(=O)O)[C@H](c2ccc(C#N)cc2)N1S(=O)(=O)c1ccc(C)cc1,0.62
11,CCCCCCCCCCC(O)C1C=CC2C(=O)N(c3ccccc3)C(=O)C2N1Nc1ccc(C#N)cc1 (stereo not given),1.19
12,CC[C@@H]1C=C(C(=O)O)[C@H](c2ccccc2)N1S(=O)(=O)c1ccc(C)cc1,1.39
13,O=C1O[C@H](c2ccccc2)[C@H](c2ccccc2)N2[C@H]1[C@@H](C(=O)O)[C@]1(C(=O)Nc3ccc(C#CCCO)cc31)[C@H]2c1ccccc1OCCO,0.649
14,O=C1C2C=CC(C(O)c3ccco3)N(Nc3ccccc3F)C2C(=O)N1c1ccccc1 (stereo not given),0.25
15,COc1ccc([Si](C)(C)[C@@H]2[C@@H](CCO)O[C@]3(C(=O)N(Cc4cccc(NC(=O)[C@H](C)O)c4)c4ccccc43)[C@H]2C)cc1,0.756
16,CC(C)N1C(=O)C[C@@](C(=O)NC2CC2)(c2ccc([N+](=O)[O-])cc2)[C@H]1c1ccc(CO)cc1,0.181
17,Oc1ccc2cc[n+](Cc3cc4c(cc3Br)OCO4)cc2c1,-0.791
18,CCOC(=O)C[C@H]1[C@H](OC(=O)c2ccc(-c3ccccc3)cc2)[C@@H](NC(=O)CC(C)C)c2cc(OCCCO)ccc2N1C(=O)c1ccc2ccccc2n1,0.0623
19,CCCCC(CC)C(O)C1C=CC2C(=O)N(c3ccccc3)C(=O)C2N1Nc1ccccc1F (stereo not given),-0.176
20,CCOC(=O)C[C@H]1[C@H](OC(=O)c2ccccc2-c2ccccc2)[C@@H](NC(=O)c2ccc3ccccc3n2)c2cc(OCCCO)ccc2N1C(=O)Cc1ccc(OC)cc1,0.365
21,COCCCNC(=O)[C@@]1(CCC(=O)OC(C)(C)C)N=C(c2ccc(OCCCO)cc2)O[C@H]1c1ccccc1N=[N+]=[N-],1.71
22,OCCCC1=CC(c2ccc(CN3CCCC3)cc2)N(Cc2cc3c(cc2Br)OCO3)CC1 (stereo not given),0.396
23,CCOC(=O)C[C@H]1[C@H](OC(=O)Cc2ccc3c(c2)OCO3)[C@@H](NC(=O)C2CCCCC2)c2cc(OCCCO)ccc2N1C(=O)c1ccccc1,0.262
24,COCC(=C=CC[C@H](O)c1ccccc1OCCO)C[C@H](O)c1ccccn1,-0.0928
25,[N-]=[N+]=NCc1ccccc1[C@@H]1OC(c2ccc(OCCCO)cc2)=N[C@]1(CCS(=O)(=O)c1ccccc1)C(=O)O,1.17
